High-throughput results from PubChem BioAssay.
Many of the other results were omitted from the sample, so hits are more common in it than they were.
TDP1 block – inhibitors of human tyrosyl-DNA phosphodiesterase TDP1; 350,000 tested, 0.28% active; Potency, µM (series often up to 130 µM), hits mostly inhibitors; AID 485290; recombinant TDP1, AlphaScreen DNA substrate cleavage; also: nearly all actives have a fitted effect of over 40% in size
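Compounds were preincubated with Tdp1 (1 nM final) for 15 min at room temperature before substrate (15 nM final) started a 5 min reaction; beads (10 ug/ml final) were then added for 10 min before AlphaScreen detection.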
RECQ1 helicase – RECQ1 (human) helicase inhibition | Potency, µM (doses to about 57.3 µM), most hits filed as inhibitors | 240,000 tested, 0.54% active | AID 2549 | RECQ1 DNA unwinding, red fluorescence kinetic read | P46063; also: nearly all actives have a fitted effect of over 30% in size
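50 nM RECQ1T1 preincubated 15 min with compound in Tris pH 8.0 buffer with MgCl2, DTT, Tween-20 and 2.5 ug/ml poly(dI-dC); started with 200 nM TAMRA/BHQ-2 forked duplex and 2 mM ATP. Unwinding read as fluorescence (525/598 nm), two reads 2 h apart.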
BLM inh – inhibitors of human Bloom syndrome helicase BLM. P54132. 350,000 tested, 0.2% active. AID 2528. recombinant BLM DNA unwinding, fluorescence dequenching. Potency, µM (top dose mostly 56.1 µM), hits mostly inhibitors; also: nearly all actives have a fitted effect of over 35% in size
APEX1 inh – blocks human APE1 abasic DNA cleavage; AID 2517; 350,000 tested, 0.35% active; recombinant APE1, TAMRA/BHQ-2 abasic DNA cleavage fluorescence; Potency, µM (doses to about 65.8 µM), actives largely listed as inhibitors; also: nearly all actives have a fitted effect of over 55% in size
Target sequence (P27695 whole entry, looked up): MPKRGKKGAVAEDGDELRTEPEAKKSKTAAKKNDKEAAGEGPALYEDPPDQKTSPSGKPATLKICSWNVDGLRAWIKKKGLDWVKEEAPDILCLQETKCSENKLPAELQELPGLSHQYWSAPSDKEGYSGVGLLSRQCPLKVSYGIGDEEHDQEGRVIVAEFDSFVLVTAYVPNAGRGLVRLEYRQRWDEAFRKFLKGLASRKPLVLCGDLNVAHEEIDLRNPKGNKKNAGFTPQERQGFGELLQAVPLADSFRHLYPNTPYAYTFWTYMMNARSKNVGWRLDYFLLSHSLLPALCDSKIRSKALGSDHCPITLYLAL
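Measures dequenching upon AP-site incision of a 5'-TAMRA/3'-BHQ-2 THF-containing duplex, 50 nM; human APE1 0.75 nM after 15 min room-temperature exposure to compound; kinetic three-point read at one-minute spacing.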
L3MBTL1 block – L3MBTL1 (human) inhibition. Q9Y468. AlphaScreen L3MBTL1–H3K9me1 peptide binding. Potency, µM (series often up to 57.1 µM), hits mostly inhibitors. 230,000 tested, 0.66% active; also: nearly all actives have a fitted effect of over 60% in size
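AlphaScreen proximity signal between nickel-chelate acceptor and streptavidin donor beads (final 10 ug/mL) reports binding of 50 nM L3MBTL1 to 75 nM biotin-H3 K9me1 peptide; complex incubated with compounds 30 min at room temperature; cefsulodin titration as control.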
JMJD2E inh – inhibitors of human JMJD2E histone demethylase | JMJD2E catalytic domain, FDH-coupled NADH fluorescence (FDH is formaldehyde dehydrogenase) | Potency, µM (series often up to 57.1 µM), actives largely listed as inhibitors | 230,000 tested, 1.6% active | AID 2147; active = well fitted inhibition curve with a large enough effect, not every such curve was filed as active; inconclusive = small, poorly fitted or top-dose-only effect, or another doubt; inactive = no such curve, though single readings can be large or run the other way; also: nearly all actives have a fitted effect of over 50% in size
Each line names hits and unclear results; the compound was inactive in the other large screens; ! = not active in a repeat. Unless noted, calls follow the shape of the dose curve; as a rule, active = well fitted curve in the direction sought with a large enough effect; inconclusive = small, poorly fitted or top-dose-only effect, or another doubt; inactive = no such curve, though single readings can be large; an effect the other way counts as inactive or inconclusive.

Nc1nc(=S)c2ncn(C3OC(CO)C(O)C3O)c2[nH]1 (centres undefined)	TDP1 block inconclusive, RECQ1 helicase inconclusive, BLM inh inconclusive, APEX1 inh 25µM, L3MBTL1 block 25µM, JMJD2E inh inconclusive
COc1ccc(Sc2nc(-c3ccccn3)ncc2OC)cc1	L3MBTL1 block 3.5µM
CC12C=C(/C=C/C=C/c3ccccc3)C(C)(C1)C(/C=C/c1ccccc1)CC2=O (centres undefined)	APEX1 inh inconclusive (no result: L3MBTL1 block, JMJD2E inh)
O=C(Cc1ccc(Cl)cc1)c1ccc(O)cc1	none
O=C(NN1C(=O)/C(=C/C=C/c2ccccc2)SC1=S)c1ccncc1	none (no result: L3MBTL1 block)
Cc1cccc(C(=O)Nc2ccc3nc(SCC(=O)N4CCCC4)sc3c2)c1	none (no result: RECQ1 helicase, APEX1 inh, L3MBTL1 block, JMJD2E inh)
Cc1nsc2c1ccc1ccccc12	none
O=C(Nc1ccccc1C(F)(F)F)N1CCOc2ccc(Cl)cc21	none (no result: RECQ1 helicase, APEX1 inh, L3MBTL1 block, JMJD2E inh)
C=CC(C1=CC(=O)C(OC)=CC1=O)c1ccccc1 (centres undefined)	JMJD2E inh 2.2µM (no result: L3MBTL1 block)
O=C1NC(=S)N/C1=C/c1cccn1-c1ccc([N+](=O)[O-])cc1	RECQ1 helicase 28.2µM, APEX1 inh inconclusive, L3MBTL1 block inconclusive
Cc1ccccc1Nc1oc(-c2ccccc2)nc1-c1cccs1	none (no result: L3MBTL1 block)
CC1=CC(C)(C)Nc2ccc(C)cc21	JMJD2E inh 14µM
O=C1OC(c2ccc(Br)cc2)=N/C1=C\c1ccco1	L3MBTL1 block inconclusive
CC1=C(C#N)C(=O)N(C2CCS(=O)(=O)C2)C(=O)/C1=C\c1ccc(C)o1 (centres undefined)	RECQ1 helicase 22µM, BLM inh inconclusive, APEX1 inh 18µM, L3MBTL1 block 14µM, JMJD2E inh inconclusive
CSCC[C@H](NC(=O)[C@H](Cc1c[nH]c2ccccc12)NC(=O)CNC(=O)[C@H](Cc1ccc(O)cc1)NC(=O)[C@H](C)NC(=O)[C@H](CCC(=O)O)NC(=O)[C@H](CCC(=O)O)NC(=O)[C@H](CCC(=O)O)NC(=O)[C@H](CCC(=O)O)NC(=O)[C@H](CCC(=O)O)NC(=O)[C@H](CC(C)C)NC(=O)[C@H](Cc1c[nH]c2ccccc12)NC(=O)[C@@H]1CCCN1C(=O)CNC(=O)[C@@H]1CCC(=O)N1)C(=O)N[C@@H](CC(=O)O)C(=O)N[C@@H](Cc1ccccc1)C(=O)NCC(=O)O	none (no result: L3MBTL1 block, JMJD2E inh)
Nc1cc(Cl)ccc1N1C(=O)CCC1=O	none
CCN(CC)c1ccc2c(-c3ccc(S(=O)(=O)O)cc3S(=O)(=O)[O-])c3ccc(=[N+](CC)CC)cc-3oc2c1	BLM inh 25.1µM, APEX1 inh 26.7µM (no result: TDP1 block, RECQ1 helicase, L3MBTL1 block, JMJD2E inh)
O=C(Nc1nc(-c2ccccc2)cs1)c1cccnc1	none (no result: L3MBTL1 block)
CC1(C)OC(=O)C2(Cc3ccc(Cl)cc3N3CCCCC32)C(=O)O1 (centres undefined)	none (no result: RECQ1 helicase, BLM inh, APEX1 inh, L3MBTL1 block, JMJD2E inh)
COCCCOc1ccnc(CS(=O)c2nc3ccccc3[nH]2)c1C (centres undefined)	none (no result: L3MBTL1 block, JMJD2E inh)
O=S1(=O)N=C(Oc2ccc(Br)cc2)c2ccccc21	none (no result: RECQ1 helicase, BLM inh, APEX1 inh, L3MBTL1 block, JMJD2E inh)
Cc1cc(C(=O)NNC(=O)/C=C/c2ccco2)c(C)o1	L3MBTL1 block 7.9µM (no result: RECQ1 helicase, BLM inh, JMJD2E inh)
O=C(CN1C(=O)S/C(=C\c2ccc(-c3cc(C(=O)O)ccc3Cl)o2)C1=O)Nc1ccc2c(c1)OCO2	TDP1 block 7.9µM, BLM inh 10µM, APEX1 inh 6.7µM (no result: RECQ1 helicase, L3MBTL1 block, JMJD2E inh)
O=C(O)c1ccc2c(c1)C(=O)/C(=C/c1ccccc1)C2=O	APEX1 inh inconclusive, L3MBTL1 block 3.16µM (no result: TDP1 block)
COc1cc(/C=C/C(=O)/C=C(O)/C=C/c2ccc(O)c(OC)c2)ccc1O	JMJD2E inh 20µM
CC(C)C(C)(C#N)NC(=O)CSc1nc2scc(-c3ccco3)c2c(=O)n1-c1ccccc1 (centres undefined)	RECQ1 helicase 20µM, BLM inh inconclusive, APEX1 inh inconclusive, JMJD2E inh inconclusive (no result: TDP1 block)
COc1ccc(CN2CCC(N(CCc3ccccc3)Cc3ccccc3)CC2)c(OC)c1	JMJD2E inh 28µM (no result: L3MBTL1 block)
Cn1cc(/C=C2/SC(=O)N(CC(=O)Nc3ccc4c(c3)OCO4)C2=O)c2ccccc21	none
CN(C)c1ccc(O)c2c1C[C@H]1C[C@H]3[C@H](N(C)C)C(=O)C(C(N)=O)=C(O)[C@@]3(O)C(=O)C1=C2O	APEX1 inh 13µM! (no result: TDP1 block, RECQ1 helicase, BLM inh, L3MBTL1 block, JMJD2E inh)
